# sEH inhibitor = soluble epoxide hydrolase (human) inhibition. recombinant human sEH enzymatic activity assay. inhibition, % at 2 µM. 91,000 tested, 0.34% active; in the data active means inhibition above about 80%
# Target sequence (P34913 whole entry, looked up): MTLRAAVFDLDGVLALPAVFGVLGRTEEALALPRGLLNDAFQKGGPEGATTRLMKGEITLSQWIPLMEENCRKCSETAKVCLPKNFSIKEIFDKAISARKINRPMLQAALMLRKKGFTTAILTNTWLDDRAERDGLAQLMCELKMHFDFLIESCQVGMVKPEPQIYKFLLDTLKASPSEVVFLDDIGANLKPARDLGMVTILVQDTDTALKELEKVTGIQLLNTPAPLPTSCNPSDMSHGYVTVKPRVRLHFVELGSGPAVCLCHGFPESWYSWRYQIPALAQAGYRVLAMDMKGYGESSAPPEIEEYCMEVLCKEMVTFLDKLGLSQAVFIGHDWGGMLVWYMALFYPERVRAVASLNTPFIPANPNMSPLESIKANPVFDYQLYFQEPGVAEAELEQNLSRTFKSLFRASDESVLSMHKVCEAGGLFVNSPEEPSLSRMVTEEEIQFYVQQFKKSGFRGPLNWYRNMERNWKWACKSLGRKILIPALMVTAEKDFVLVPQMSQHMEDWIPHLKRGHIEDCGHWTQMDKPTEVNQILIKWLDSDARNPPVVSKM
# PLAP act = human PLAP activation; purified PLAP enzyme, luminescent substrate read-out; active compounds read high; activation fold at 20 µM; 96,000 tested, 1.2% active; AID 696; in the data active means activation fold above about 2
# sEH activator = increases human soluble epoxide hydrolase activity. activation, % at 2 µM. P34913. purified human sEH enzymatic activity, activator screen. 91,000 tested, 0.04% active; in the data active means activation above about 37%
# BAP1 block = human BAP1 deubiquitinase inhibition. Q92560. recombinant BAP1, Ub-AMC hydrolysis fluorescence kinetic; active compounds read low. calls only at 20 µM. 72,000 tested, 0.48% active. AID 436;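 active means activity remaining at or below 50% of control, provided the compound also passes the data quality filters; inactive means the rest, including low values that fail the filters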;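 further: 100% = DMSO wells rate and 0% = substrate alone blank rate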
# * marks the source's active call; other numbers are inactive results; i = inactive; · = no result shown. Sampled rows, rich in hits. Any-hit rate of the full collection: about 1.3%.
SMILES,sEH inhibitor,PLAP act,sEH activator,BAP1 block
Cc1ccc(/C=N/NC(=O)CSCc2ccc(Cl)cc2)cc1,50,0.9,-50,·
Clc1ccc(-c2nn3c(-c4ccccn4)nnc3s2)c(Cl)c1,·,1,·,i
Cc1cccc(NC(=S)NNC(=O)CC(C)O)c1C (stereo not given),6,2*,-6,·
COc1ccc(O)c(-c2cc(-c3cccc(Br)c3)n[nH]2)c1,-6,1.7,6,i
CCOc1ccc(-c2nnc(SCc3nc4ccccc4[nH]3)n2N)cc1,10,2.4*,-10,·
COC(=O)Cc1cc(=O)[nH]c(/N=C(\N)Nc2ccc(C)cc2)n1,-10,2.1*,10,·
Cc1c(C(=O)N(C)C)sc2nc(-c3ccccn3)[nH]c(=O)c12,-4,2.9*,7,·
COc1ccc(/C=N/NC(=O)c2ccc(COc3ccccc3Cl)o2)cc1,84*,0.9,-84,·
Cc1n[nH]c(C)c1S(=O)(=O)N1CCCC(C(=O)NCc2cccs2)C1 (stereo not given),6,1,-6,i
COc1ccc(NC(C)=O)cc1NC(=O)CSc1nc2ncccc2[nH]1,-11,2.4*,10,i
COc1ccccc1NC(=S)NNC(=O)c1ccc(O)cc1,-14,2.4*,17,·
Cc1ccc(SCc2c(C#N)c3ccccc3n2C)cc1,-6,·,8,i
CCOC(=O)C1C(c2cccs2)NC(=S)NC1(O)C(F)(F)F (stereo not given),·,·,·,i
COc1ccc(CC(=O)Nc2ccc(S(=O)(=O)Nc3nccc(C)n3)cc2)cc1,-6,2.1*,4,·
CCCN(CCC)CCCNC(=O)C1c2cc(OC)c(OC)cc2C(=O)N(C)C1c1cccs1 (stereo not given),1,2*,-5,·
CC(=O)N1CCN(C(=S)c2ccc(-c3cccc([N+](=O)[O-])c3)o2)CC1,·,·,·,i
O=C(Nc1ccc2oc(-c3ccc(Cl)c(Cl)c3)nc2c1)c1ncn[nH]1,0,2.6*,-2,·
CC(C)c1ccc(NC(=O)C(c2ccc3c(c2)OCO3)N2CCN(C(=O)c3ccco3)CC2)cc1 (stereo not given),·,1.8,·,i
CCN(CC)S(=O)(=O)c1cccc(-c2nnc(SC(C)C(=O)NCCC3=CCCCC3)o2)c1 (stereo not given),85*,·,-84,i
CCOc1ccc2nc(SCC(=O)Nc3ccc4c(c3)OCCO4)[nH]c2c1,6,2.1*,-4,·
Cc1cc(C)cc(-n2c(C)cc(/C=N/NC(=O)CN(c3c(C)cccc3C)S(C)(=O)=O)c2C)c1,-5,2*,8,·
O=C(NCCC1=CCCCC1)C(c1ccccc1)c1ccccc1,32,0.9,-30,·
CCN(CC)S(=O)(=O)c1ccc2c(c1)C(=O)c1cc(S(=O)(=O)N(CC)CC)ccc1-2,·,·,·,i
CCc1ccc(-c2nc(CN3CCC(C(=O)NCCc4ccc(OC)c(OC)c4)CC3)c(C)o2)cc1,-8,2.4*,10,i
Cc1ccc(S(=O)(=O)N(C)c2ccc(C(=O)N3CCCCC3)cc2)cc1,12,2.1*,-12,·
SMILES,sEH inhibitor,PLAP act,sEH activator,BAP1 block
Cc1cnn(CCC(=O)NNC(=S)Nc2ccccc2)c1,17,1.9,-16,·
COC(=O)c1c(NC(=O)COc2ccc(Cl)cc2C)sc2c1C(C(=O)OC)CC2 (stereo not given),·,·,·,i
CC(C)(C)c1ccc(OCc2ccc(C(=O)N/N=C/c3ccc([N+](=O)[O-])cc3)o2)cc1,34,0.9,-33,·
O=C(CN1C(=O)c2ccccc2C1=O)Nc1ccccc1Br,·,·,·,i
CCCC(N)CCCCCC(=O)O (stereo not given),12,0.9,-12,i
COc1ccc(-c2cc(-c3ccccc3O)[nH]n2)cc1OC,-5,2.8*,7,i
COc1cccc(/C=N/NC(=O)c2[nH]c(C)c(C(=O)N/N=C/c3cccc(OC)c3O)c2C)c1O,-1,2.5*,3,·
CCOC(=O)c1[nH]c(=O)[nH]c1CSc1nc(C)cc(C)n1,-4,2.2*,6,i
O=C(NC(CSCc1ccccc1)C(=O)N/N=C/c1ccc(O)cc1O)c1ccc([N+](=O)[O-])cc1 (stereo not given),20,2.7*,-19,·
COc1ccccc1NC(=S)NNC(=O)c1nn(C)c(C)c1Cl,2,2.1*,0,·
O=C(Nc1ccc2nc(-c3ccccc3)[nH]c2c1)c1ccco1,-4,0.9,8,·
Cc1ccc(NC(=S)NCCN2CCOCC2)cc1C,-35,1,38*,·
CCOc1ccc(Nc2ncnc3[nH]ncc23)cc1,·,·,·,i
Cc1csc(C2=C(O)CN(c3ccc4c(c3)OCCOCCOCCOCCO4)C2=N)n1,13,1.9,-10,·
COc1ccccc1NC(=O)c1[nH]c(C)c(C(C)=O)c1C,-4,0.8,3,i
COC(=O)Cc1cc(=O)[nH]c(/N=C(\N)Nc2ccccc2C)n1,8,·,-3,·
Cc1ccc2nc(SCC(=O)NC(=O)NCc3ccco3)[nH]c2c1,·,2*,·,i
Cc1ccc(NC(=S)NNC(=O)Cn2nc([N+](=O)[O-])cc2C)cc1,12,2*,-9,·
COc1ccc(OC)c(Nc2cc(C)nc3nc(C)nn23)c1,·,2*,·,i
COc1ncnc2c1NC1=C(S2)C(=NCCC(=O)O)CC(C)(C)C1,7,1.1,-9,·
O=c1cnnc(SCCc2ccccc2)[nH]1,10,1.1,-8,i
CCOC(=O)c1sc2nc(NC(=O)c3cccs3)sc2c1C,·,·,·,i
CN=C(c1ccco1)n1c(=S)nc(-c2ccco2)n(C)c1=S,·,2.7*,·,i
COc1ccccc1NC(=O)CNC(=O)c1ccccc1C,3,1.3,-2,·
CC1=C(C(=O)OC(C)C)C(c2ccccc2[N+](=O)[O-])C2=C(CCCC2=O)N1 (stereo not given),·,·,·,i
SMILES,sEH inhibitor,PLAP act,sEH activator,BAP1 block
Cc1ccc(Cl)cc1N1CCN(C(=O)Cc2cn(C)c3ccccc23)CC1,-9,2*,6,·
CCc1ccc2nc(Nc3nc(COC)cc(=O)[nH]3)nc(C)c2c1,-4,2.5*,4,·
O=C(NCCC1=CCCCC1)NC12CC3CC(CC(C3)C1)C2,97*,·,-97,·
Cc1cccc(-n2c(CCn3nc(C)c([N+](=O)[O-])c3C)n[nH]c2=S)c1,9,2.1*,-7,·
CCCCCCc1ccc(C(=O)Nc2cc3cc(Cl)ccc3oc2=O)cc1,·,·,·,i
COc1ccc(-c2cc(C(N)=O)on2)c(OC)c1,·,·,·,i
COc1ccc(C(=O)C[n+]2ccc(C(=O)NCCO)cc2)cc1,·,·,·,i
CSc1ccc(CN2CCN(Cc3c[nH]c4ccccc34)CC2)cc1,·,·,·,i
COc1ccccc1CNc1cc(CSc2ccc(Cl)cc2)nc(C)n1,-13,2*,12,·
CCC(=O)N1CCc2cc(S(=O)(=O)NCCCN3CCN(Cc4ccccc4)CC3)ccc21,0,2*,2,i
COc1ccc(-c2nnc(SCC(=O)Nc3ccccc3OC)o2)cc1,-2,·,0,i

# From PubChem BioAssay
